High-throughput results from PubChem.
The list is not random: actives were taken first. Their share in the collection is about 2.2%.
GLP1R inv ag: qHTS of GLP-1 Receptor Inverse Agonists (Inhibition Mode); hit rate 1.6% among 410,000; Glucagon-like peptide 1 receptor (Homo sapiens), P43220; HEK293 GLP-1R CRE-luciferase, luminescence, 24 h; GLP-1R form is constitutively active; Potency, µM (highest dose often 38.3 µM), without a hit: top-dose activity change, negative = inhibition, actives largely listed as inhibitors; note: potency is the fitted concentration of half-maximal effect; % is set by controls: 0 for no effect and ±100 for the full control effect; nearly all actives have a fitted effect of over 55% in size
Target sequence (P43220 whole entry, looked up): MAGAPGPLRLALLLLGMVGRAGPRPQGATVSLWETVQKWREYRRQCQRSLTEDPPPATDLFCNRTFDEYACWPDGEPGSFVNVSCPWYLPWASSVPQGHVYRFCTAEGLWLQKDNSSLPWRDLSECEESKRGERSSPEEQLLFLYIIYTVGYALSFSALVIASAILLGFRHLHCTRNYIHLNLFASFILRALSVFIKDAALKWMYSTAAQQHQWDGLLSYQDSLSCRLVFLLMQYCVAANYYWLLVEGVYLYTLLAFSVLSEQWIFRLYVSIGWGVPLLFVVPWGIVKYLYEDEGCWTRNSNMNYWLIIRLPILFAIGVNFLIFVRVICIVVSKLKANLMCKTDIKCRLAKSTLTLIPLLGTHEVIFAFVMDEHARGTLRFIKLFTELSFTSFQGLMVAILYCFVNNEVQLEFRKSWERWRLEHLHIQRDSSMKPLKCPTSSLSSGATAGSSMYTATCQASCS
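qHTS in 1536-well format: reporter HEK293 cells expressing constitutive GLP-1R activity in DMEM + 10% Nu serum, 24 hr with compounds at 37 deg C, luminescence read after 12 min with detection reagent.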
GLP-1R agonist: qHTS of GLP-1 Receptor Agonists; AID 624172, 2012; hit rate 0.007% among 380,000; HEK293 GLP-1R CRE-luciferase, luminescence, 4-6 h; cells express a hypersensitive GLP-1R form; Potency, µM (titrated, usually from 45.6 µM), for the others: at the top dose activation, most hits filed as activators; note: potency is the fitted concentration of half-maximal effect; % of control where 0% means no effect
CCT chaperon mod: High-Throughput Screening for Modulators of Cytosolic Chaperonin Activity; hit rate 0.3% among 360,000; purified chaperonin ATPase assay, HTRF ADP detection, 30 min; activity change, % (no concentration beside the values), hits read low; in the data active = activity change below about -30%; note: % is set by controls: 0 for no effect and ±100 for the full control effect
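ATPase activity: ADP formed was measured by HTRF Transcreener (665/615 nm ratio) after 30 min at 37 deg C with 10 uM ATP. Compounds screened at one 76 uM concentration against 40 or 20 nM TRiC in Tris pH 7.4/KCl/MgCl2/DTT buffer.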
uPA surface inh: qHTS for Inhibitors of Cell Surface uPA Generation; cell surface uPA generation assay, qHTS; Potency, µM (titrated, usually from 38.3 µM), for inactives: at the highest dose activity change, negative = inhibition, usual class: inhibitors; hit rate 0.31% among 330,000; AID 540303, 2011; active = well fitted inhibition curve with a large enough effect; inconclusive = small, poorly fitted or top-dose-only effect; inactive = no such curve, though single readings can be large or run the other way; tested in mouse RAW 264.7 cells; note: potency is the fitted concentration of half-maximal effect; % is set by controls: 0 for no effect and ±100 for the full control effect; nearly all actives have a fitted effect of over 55% in size
HEK293 tox: qHTS of GLP-1 Receptor Inverse Agonists: Cytotox Screen; HEK293 cAMP-luciferase reporter cells, luminescence, 24 h; Potency, µM (highest dose often 38.3 µM), inactives show at the highest dose activity change, negative = inhibition, actives largely listed as inhibitors; hit rate 0.13% among 410,000;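 note: loss of luciferase light is scored as toxicity; potency is the fitted concentration of half-maximal effect; % is set by controls: 0 for no effect and ±100 for the full control effect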
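A 23 nL compound transfer followed 12 hours of cell culture at 37 deg C; exposure then lasted 24 hr. Luciferase assay detection reagent was dispensed and plates read for luminescence after a 12 min room-temperature wait.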
Mm-Cpn inhibitor: Inhibitors of TCP-1 ring complex (TRiC) of Methanococcus maripaludis (MmCpn): qHTS; Chaperonin Mm-Cpn (Methanococcus maripaludis); Potency, µM (titrated, usually from 76.9 µM), without a hit: top-dose activity, negative = inhibition, hits mostly inhibitors; purified Mm-Cpn ATPase, ADP Transcreener TR-FRET; hit rate 0.031% among 330,000; note: potency is the fitted concentration of half-maximal effect; % is set by controls: 0 for no effect and ±100 for the full control effect; nearly all actives have a fitted effect of over 80% in size
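Purified archaeal chaperonin (25 nM final) was preincubated with compound for 10 min at 37°C, then ATP (10 uM final) was added for 30 min at 37°C in Tris pH 7.4/KCl/MgCl2/DTT buffer. ADP was quantified by HTRF Transcreener TR-FRET.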
Starred values were filed as active, the others as inactive; ? = inconclusive; / = not tested or not shown; ! = not confirmed by another sample. Unless noted, calls come from the whole dose curve; as a rule, active = well fitted curve in the direction sought with a large enough effect; inconclusive = small, poorly fitted or top-dose-only effect, or another doubt; inactive = no such curve, though single readings can be large; an effect the other way counts as inactive or inconclusive.

SMILES | GLP1R inv ag | GLP-1R agonist | CCT chaperon mod | uPA surface inh | HEK293 tox | Mm-Cpn inhibitor
Cc1nc2ccccc2c2oc(C(=O)Nc3ccc(C(C)C)cc3)cc12 | 7.9µM* | -2% | 0 | ? | -29% | 1%
CCOC(=O)N1CCN(CC(=O)Nc2sccc2C#N)CC1 | 5% | -2% | 1 | 11µM* | ? | -4%
CCc1cccc(C)c1NS(=O)(=O)c1cc2[nH]c(=O)c(=O)[nH]c2cc1C | 22% | / | / | / | 2% | /
CC(=O)N1CCc2c(sc(NC(=O)c3ccc4c(c3)OCCO4)c2C#N)C1 | ? | 9% | 0 | 7.9µM* | -18% | ?
Cn1c(=O)oc2cc(S(=O)(=O)NC(Cc3ccccc3)C(=O)Nc3ccc(F)c(Cl)c3)ccc21 (stereo not drawn) | 16% | / | / | / | 18% | /
CC(=O)c1sc2c(c1OC(=O)c1ccc(Cl)cc1Cl)c(=O)n(-c1ccccc1)c(=S)n2-c1ccccc1 | 7.9µM* | -7% | 7 | -4% | 14% | -27%
CC1CC(C)CN(S(=O)(=O)c2ccc(NC(=O)CN3CCCCCC3)cc2)C1 (stereo not drawn) | 11µM* | 11% | -1 | 10% | ? | 1%
N=c1c2c(n(Cc3ccc(Cl)cc3)c3c1CCC3)CCC2 | -8% | -3% | 0 | / | -9% | -2%
CCN(CC)CCCNC(=O)C1CCN(S(C)(=O)=O)CC1 | -2% | / | / | / | -12% | /
Cc1ccc(C)c(S(=O)(=O)NCc2ccc(C(=O)N3CCC(Cc4ccccc4)CC3)cc2)c1 | 10µM* | 4% | -1 | -8% | -28% | 2%
COc1ccc(NC(=O)NC(C)c2c(-n3cccc3)sc3c2CCN(C)C3)c(OC)c1 (stereo not drawn) | -4% | / | / | / | -1% | /
O=C1c2ccccc2-c2onc3c(N4CCN(CCO)CC4)cc(N4CCN(C(=O)c5ccco5)CC4)c1c23 | 11µM* | 6% | 1 | 2% | ? | -16%
Cn1c(=O)[nH]c(=O)c2c1nc(N1CCOCC1)n2Cc1ccccc1 | 19% | / | / | / | -3% | /
O=c1c2cnn(-c3ccccc3)c2nc(-c2cccs2)n1-c1ccc(Cl)cc1 | 3% | 3% | 1 | 5% | -3% | -5%
CN1CCN(c2oc(/C=C/c3ccc(F)cc3)nc2C#N)CC1 | 6% | / | / | / | 20% | /
CCc1ccc(-c2nn(CC(=O)NCc3ccccc3)c3c2cnc2ccc(C)cc23)cc1 | 26% | / | / | / | 4% | /
Cn1c2ccccc2c(=O)c2cc(C#CC3(O)CCCCC3)ccc21 | 1µM* | -5% | -2 | 1.3µM* | -1% | 1%
CCCCn1cnc2c(SCc3ccccc3Cl)nc(N)nc21 | 10µM* | 34% | -4 | 1% | -11% | /
Cc1ccc(C23CC4CC(CC(C(=O)N5CCN(C)CC5)(C4)C2)C3)cc1 | 8.9µM* | 9% | -1 | -14% | 12% | 2%
CCOc1ccc(NC(=O)N(Cc2cn(CC)c3ccccc23)C2CCCCCC2)cc1 | 11µM* | / | / | / | -30% | /
O=C(CN(Cc1ccccc1)S(=O)(=O)c1ccc(Br)cc1)NCc1ccco1 | 7.9µM* | 1% | 2 | / | 2% | 2%
O=c1c(-c2ccccc2)nc2ccccc2n1C(c1ccccc1)c1nc2ccccc2[nH]1 (stereo not drawn) | 1.6µM* | / | / | / | -22% | /
CC(C)(C)c1ccc(/C=N/OCC(=O)NCc2ccccc2)cc1 | 8.9µM* | 15% | -3 | -15% | 20% | 3%
COC(=O)[C@H](C)N(Cc1ccc(Cl)c(Cl)c1)S(=O)(=O)CCNC1CCCC1 | 13µM* | -4% | -1 | -18% | -2% | -2%
CCCCN(c1nc2ccccc2nc1Cl)S(=O)(=O)c1ccc(C)cc1 | 10µM* | 16% | -3 | -17% | 0% | -1%
SMILES | GLP1R inv ag | GLP-1R agonist | CCT chaperon mod | uPA surface inh | HEK293 tox | Mm-Cpn inhibitor
CC(C)CNC(=S)N1CCC(Cc2ccccc2)CC1 | 3.2µM* | 0% | 2 | -3% | ? | 2%
CCN(Cc1ccccc1)S(=O)(=O)c1ccc(C(=O)Nc2nnc(C3CC3)o2)cc1 | ? | -3% | -1 | 3.5µM* | -28% | 1%
CC(C)c1cc(-c2cc(C(=O)NCc3ccccc3)on2)nc(NCC2CC2)n1 | 13µM* | -4% | -1 | ? | 0% | 1%
CCc1ccc(S(=O)(=O)c2nnn(-c3cccc(C)c3)c2N)cc1 | ? | 1% | / | / | 0% | /
COc1ccccc1CNC(=O)Cn1ncc2c(C)n(Cc3ccccc3Cl)c(C)c2c1=O | ? | / | / | / | -5% | /
O=C(NCc1ccc2c(c1)OCO2)c1c(-c2ccccc2)sc2ccccc12 | 9% | 6% | -1 | -2% | 10% | -12%
CC(C)c1nc2ccc(C(=O)NCCCN3CCN(c4cccc(Cl)c4)CC3)cc2o1 | 10µM* | / | / | / | -17% | /
COC(=O)c1cc(NC(=O)CC2SC(=Nc3ccccc3)N(CCc3c[nH]c4ccccc34)C2=O)cc(C(=O)OC)c1 (stereo not drawn) | 4.5µM* | -13% | 0 | 4% | ? | -2%
COc1cc(CN(C2CC2)S(=O)(=O)c2ccccc2Br)cc(OC)c1 | 10µM* | 24% | -1 | 0% | 8% | 1%
CN(C)C1(CNC(=O)COc2ccc(C(C)(C)C)cc2)CCCCC1 | ? | 7% | / | / | -9% | /
Cc1c(Cl)cccc1NC(=S)N=Nc1c(O)n(CN2CCOCC2)c2ccccc12 | ? | 8% | 1 | -17% | 1.4µM* | 5%
CC(C)(C)c1ccc(OCC(=O)NCC2(N3CCOCC3)CCCCC2)cc1 | ? | / | / | / | -1% | /
O=C(Cn1cc(C(=O)c2ccncc2)c(=O)c2cc(F)ccc21)Nc1ccc(Cl)cc1 | -1% | / | / | / | -13% | /
CCSc1nnc(NC(=O)NC(CC)(C(F)(F)F)C(F)(F)F)s1 | 7.1µM* | -30% | -5 | 5% | ? | 1%
CCOc1ccc(NCc2nnc(SCc3ccc(Cl)cc3)n2-c2ccccc2)cc1 | 10µM* | -7% | -1 | 4% | -10% | 2%
Cc1onc(-c2ccccc2)c1C(=O)OCC(=O)Nc1cccc(Cl)c1 | ? | -4% | 1 | -2% | -5% | -2%
COc1ccc(-c2ccc(/C=N/NC(=O)Cc3nnc(N)s3)o2)cc1Cl | 11µM* | -4% | -5 | -14% | -44% | -1%
CCNc1ccc2noc3c2c1C(=O)c1ccccc1-3 | -27% | 15% | -1 | ? | ? | -2%
COc1ccc(OC)c(CNC(=O)C2CCN(S(=O)(=O)c3cn(C)cn3)CC2)c1 | 4% | / | / | / | 8% | /
Cn1c(-c2ccccc2)c(/C=N/NC(=O)c2ccc(O)cc2)c2ccccc21 | 7.1µM* | 12% | -1 | 3.5µM* | -20% | -6%
